Compound activity: PubChem, Fisher Drug Discovery Resource Center
mcGAS RapidFire – blocks mouse cGAS cGAMP production; AID 1259397; Q8C6L5; recombinant mouse cGAS, cGAMP by RapidFire MS; inhibition, % at 12.5 µM; 130,000 compounds, 0.18% hits;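 active = inhibition of cGAS enzyme activity at or above 60%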;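 also: enzyme stimulated by 45 bp dsDNA with ATP and GTP substrates; cGAMP share of summed cGAMP plus half ATP and half GTP signals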
Target sequence (Q8C6L5 whole entry, looked up): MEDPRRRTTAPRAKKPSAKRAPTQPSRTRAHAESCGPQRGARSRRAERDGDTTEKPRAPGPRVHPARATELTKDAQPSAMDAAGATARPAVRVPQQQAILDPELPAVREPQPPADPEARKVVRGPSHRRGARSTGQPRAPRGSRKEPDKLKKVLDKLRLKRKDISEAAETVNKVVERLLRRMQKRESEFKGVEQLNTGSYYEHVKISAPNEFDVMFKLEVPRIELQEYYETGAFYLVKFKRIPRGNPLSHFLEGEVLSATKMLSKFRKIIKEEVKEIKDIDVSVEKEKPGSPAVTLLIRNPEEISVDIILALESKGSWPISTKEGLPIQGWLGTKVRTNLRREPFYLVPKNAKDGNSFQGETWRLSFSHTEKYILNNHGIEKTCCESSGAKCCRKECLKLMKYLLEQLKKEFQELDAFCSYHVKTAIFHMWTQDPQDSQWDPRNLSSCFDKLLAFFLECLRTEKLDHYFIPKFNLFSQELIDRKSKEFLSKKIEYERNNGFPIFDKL
Active calls of the source: *; ! = not active in a repeat. The sample as a whole holds a higher share of hits than the screen did.

SMILES | mcGAS RapidFire
CC(C)(C)Cc1noc2ncc(C(=O)N3CC4CC5CC(C4)CC3C5)cc12 | -3
Cc1ccc(-c2ccc(=O)n(CCCNC(=O)C(C)Oc3ccc4c(c3)OCO4)n2)cc1 (centres undefined) | 5
Nc1nncn1C(=O)c1ccc(Br)o1 | 82*
CCOC(=O)C1=C(C)N=c2s/c(=C\c3ccncc3)c(=O)n2C1c1ccc(OC)cc1 (centres undefined) | -5
CN(C)C(=O)C1CCCN1Cn1[nH]c(-c2ccccc2)nc1=S (centres undefined) | 17
CCc1ncc(NC(=O)CC(C)c2ccccc2C)cn1 (centres undefined) | -9
CCCNC(=O)C1(C)CCN(Cc2cccs2)C1 (centres undefined) | 0
O=C1CN(c2ccc(C(=O)N3CCCN(c4ncccn4)CC3)cn2)CCN1 | -7
COC(=O)c1ccc(NC(=O)c2cnc3onc(C(C)C)c3c2)s1 | -20
CCC(C)n1cnc2c(nnn2CC)c1=O (centres undefined) | -7
CC1(C)Cc2c(c(N3CCOCC3)[nH]c(=S)c2C#N)CO1 | -4
CN(C(=O)CNc1ccccc1OC(F)(F)F)c1ccccc1 | -2
Cc1[nH]nc2ncc(C(=O)NC3CCCC(C)C3C)cc12 (centres undefined) | -2
O=c1oc2ccc(O)cc2s1 | 1
Cc1ccc(C(C)NC(=O)C(=O)Nc2ccc(CC(=O)N(C)C)cc2)o1 (centres undefined) | 2
CCCn1cc(NC(=O)c2cc(-c3ccccc3)on2)cn1 | 72*
COC(=O)CSC1=NS(=O)(=O)c2ccccc2N1 | -3
Cc1oc(C)c(C(=O)Nc2cccc(N3CCCC3=O)c2)c1C | -3
Cc1cc(NCc2ccc(Cl)cc2)n(C2CCS(=O)(=O)C2)n1 (centres undefined) | -21
O=C(Nc1n[nH]c(=S)s1)c1cccs1 | 76*
COC(=O)c1csc(S(=O)(=O)Nc2n[nH]c(C)c2C)c1 | -5
COc1nc(NC(C)=O)cc(=O)n1C | -8
Cc1c(C#N)c([N+](=O)[O-])nn1Cc1cccc(C(F)(F)F)c1 | -1
CCOC(=O)CSc1nc(C)nc2sc(C(=O)OCC)c(C)c12 | -6
O=C1C=CC2=C3c4cc(O)c(O)cc4CC3(O)COC2=C1O (centres undefined) | 97*
SMILES | mcGAS RapidFire
COc1ccc2[nH]c(=O)c(CN3CCCOC(Cn4cccn4)C3)cc2c1 (centres undefined) | -13
OC[C@@H]1CCCN1Cc1csc(-c2ccc(Br)cc2)n1 | 4
CC(C)OC(=O)C(C#N)=Cc1ccc([N+](=O)[O-])o1 | 64*
CCOc1ccc(C(=O)N2CCN(c3ncccn3)CC2)cc1 | -1
O=C(O)C1=CC(=C(c2ccc(O)c(C(=O)O)c2)c2ccc(O)c(C(=O)O)c2)C=CC1=O | 95*
O=c1[nH]c(CN2CCN(c3cc(=O)n4ccccc4n3)CC2)nc2ccccc12 | -14
CN(Cc1cnc2nc(N)nc(N)c2n1)c1ccc(C(=O)N[C@@H](CCC(=O)O)C(=O)O)cc1 | 24
Cc1ccc2c(N)cccc2n1 | -4
COC(=O)C1=C(O)/C(=C\c2ccc(O)cc2)SC1=Nc1ccc(C)cc1 | -1
S=c1[nH]nc2c3cnn(-c4ccccc4)c3ncn12 | -3
Oc1oc(-c2cccc3ccccc23)nc1C=Nc1cccc(F)c1 | -6
CCOc1ccccc1CN1CCN(Cc2ccn[nH]2)CC1CCO (centres undefined) | -9
OC[C@H]1O[C@@H](Oc2ccc(O)cc2)[C@H](O)[C@@H](O)[C@@H]1O | -10
CC(C)(C)OC(=O)Nc1ccncc1C(=O)c1ccccc1 | -21
CN(C)c1ccc(C(F)(F)F)cc1NS(=O)(=O)c1ccccc1Cl | -2
COc1cccc2c1C(=O)c1c(O)c3c(c(O)c1C2=O)C[C@@](O)(C(C)=O)C[C@@H]3OC1CC(N)C(O)C(C)O1 (some centres undefined) | 93*
CCCc1nc2nc(C)c([N+](=O)[O-])c(=O)n2[nH]1 | -6
Cc1noc(C)c1C1CCCN1Cc1cccc(C(=O)Nc2cn(C)nn2)c1 (centres undefined) | -5
Cc1noc(C)c1CS(=O)(=O)c1n[nH]c(C2CC2)n1 | 4
CC(=O)CSc1nnc(N)s1 | -13
CCn1c(C)cc(O)c(C(c2cccs2)N2CCC(C)CC2)c1=O (centres undefined) | -6
CCCOc1c(Cl)cc(C(=O)Nc2ncc(C)s2)cc1OCC | 0
COc1ccc(-c2ccc(C(=O)NC(C)c3cnn(-c4ccccn4)c3C)o2)cc1 (centres undefined) | -4
CCC(Sc1nc2c(c(=O)n1-c1ccccc1)SCC2)C(=O)OC (centres undefined) | -4
Nc1c2ccccc2nc2ccccc12 | 78*!
SMILES | mcGAS RapidFire
O=C1C=CC2C3C(=O)N(c4ccccc4)C(=O)C3C1N2c1ccccc1 (centres undefined) | 92*
N#CC(=Cc1ccc(F)cc1)c1nnc2n1CCCCC2 | 44
COC(=O)c1ccc(-c2nc(CN3CCCC3c3nonc3C)c(C)o2)cc1 (centres undefined) | -10
O=C1NCCCCC1Sc1nncn1Cc1ccco1 (centres undefined) | 5
COC(=O)c1nc2n(n1)-c1ccccc1S(=O)(=O)N2 | 91*
CC(=NCCc1ccccc1)c1c(C(F)(F)F)[nH]n(-c2nc3ccccc3s2)c1=O | 6
CCN1C(=CC=Cc2sc3ccccc3[n+]2CC)Sc2ccccc21 | 70*
CC(=O)c1sc(-c2ccc(OC(C)C(=O)N3CCCCCC3)cc2)nc1C (centres undefined) | -6
COC(=O)c1c(N2C(=O)C=CC2=O)sc2c1CCCC2 | 91*
CN1CCCC(C(=O)Nc2ccc3ccccc3n2)C1 (centres undefined) | -3
Cn1c(C23CC4CC(CC(C4)C2)C3)nc2ccccc21 | -5
COc1ccc(CN(C)Cc2nnc(C(C)C)o2)cc1OC(F)F | 81*
CN1C(=O)CC(C(=O)Nc2ccccc2)SC1=Nc1ccc(Cl)c(C(F)(F)F)c1 (centres undefined) | -7
COC(=O)c1cc(S(=O)(=O)NCc2cscn2)c(F)cc1F | 4
CC1COCCN1C(=O)c1c[nH]c(=O)[nH]1 (centres undefined) | -2
Cc1cc(O)c(C2=Nc3ccccc3SC(c3ccc([N+](=O)[O-])cc3)C2)c(=O)o1 (centres undefined) | -4
N#CCSc1nc(N)c(C#N)c(-c2ccc(O)cc2)c1C#N | -9
CCC1(O)CC(OC2CC(N(C)C)C(OC3CC(O)C(OC4CCC(=O)C(C)O4)C(C)O3)C(C)O2)c2c(cc3c(c2O)C(=O)c2c(O)cccc2C3=O)C1C(=O)OC (centres undefined) | 97*
O=C(CN1C(=O)C(=O)N(C2CCCC2)C1=O)c1cccs1 | -4
Cc1cccc(C(=O)N2CCCC(CO)(Cc3ccccc3C)C2)n1 (centres undefined) | -9
O=C(Nc1ccc(-n2cncn2)nc1)C1(c2ccc3c(c2)OCCO3)CCCC1 | -4
COc1ccccc1C(c1c(NC(C)=O)sc2c1CCCC2)N1CCN(CCO)CC1 (centres undefined) | -3
CCCC1(CNC(=O)c2c(C)oc3ncn(C)c(=O)c23)CCC1 | -9
Cc1ccccc1CC1(CO)CCCN(C(=O)CN2CCOc3ccccc3C2)C1 (centres undefined) | -9
CCOC(=O)C1CCN(c2oc(C)nc2C#N)CC1 | 8
SMILES | mcGAS RapidFire
CCSc1nnc2c3ccccc3n(C)c2n1 | -8
C=C(N/N=C1/NC(=O)CS1)c1ccccc1 | -6
COCCOC(=O)C1=C(C)N(C)C(=O)NC1c1ccccc1[N+](=O)[O-] (centres undefined) | -8
COC(=O)c1c(N)sc2c1CCCC2 | -2
CCCS(=O)(=O)N1CCCCC1C(=O)NCC(=O)NCc1ccccc1 (centres undefined) | 1
CCCOC1CCCN(c2cc(CCN)nc(C)n2)C1 (centres undefined) | 97*
